Assay results published in PubChem BioAssay (NCI).
Several values for one entry are separate records, joined by “and”; a condition that tells them apart may be missing. Equal values may be shown once. This is part of a sample that, as a whole, favours compounds with a hit. Of some 83,000 tested, about 20% had one in any assay.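 Single-concentration screen, 48 h exposure, 96-well plates. Endpoint: percent growth. Below 10 = active.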 Unmarked numbers belong to inactive results. Activity calls are given as the source filed them.

Each compound was assayed on RPMI-8226 leukemia (assay: NCI-60 one-dose screen, 48 h (100 = growth as untreated, 0 = no growth, -100 = all killed)). Settings: 1 µM.
Method: Growth inhibition of the RPMI-8226 human tumor cell line is measured as a screen for anti-cancer activity. Cells are grown in 96 well plates and exposed to the test compound for 48 hours. Compounds are tested at a single concentration, which is 10^-5 M for most compounds. The reported endpoint is percent growth (GI% or GIPRCNT), where numbers from 0 - 100% represent growth inhibition, and numbers from -100% - 0 represent cell death. For example, a value of 40 represents 60% growth inhibition. A value of 0 means no net growth occurred over the course of the experiment. A value of -40 indicates 40% of cells at the beginning of the experiment died by the end of the experiment. A value of -100 means all cells are dead at the end of the experiment.
NCI-60 Human Tumor Cell Lines Screen was performed using the standard one-dose NCI protocol, which is described in more detail at https://dtp.cancer.gov/discovery_development/nci-60/default.htm.
Compounds with GIPRCNT values below 10 were considered active. Activity score was based on GIPRCNT using the following formula: […]
Score is 0 for GIPRCNT values of 100 or above, 50 for GIPRCNT values of 0, and 100 for GIPRCNT values of -100.

Compound	growth
CC/C(=C(\c1ccc(O)cc1)c1ccc(OCCN(C)C(=O)COCCNC(=O)Cc2ccc3c(c2)CN([C@@H]2CCC(=O)NC2=O)C3=O)cc1)c1ccccc1	83.7%
CC/C(=C(/c1ccc(O)cc1)c1ccc(OCCN(C)C(=O)COCCOCCNC(=O)Cc2ccc3c(c2)CN([C@@H]2CCC(=O)NC2=O)C3=O)cc1)c1ccccc1	90.3%
CC/C(=C(/c1ccc(O)cc1)c1ccc(OCCN(C)C(=O)CCOCCNC(=O)Cc2ccc3c(c2)CN([C@@H]2CCC(=O)NC2=O)C3=O)cc1)c1ccccc1	88%

Same assay, conditions: 10 µM

Compound	growth
CC/C(=C(\c1ccc(O)cc1)c1ccc(OCCN(C)C(=O)COCCNC(=O)Cc2ccc3c(c2)CN([C@@H]2CCC(=O)NC2=O)C3=O)cc1)c1ccccc1	51.8%
CC/C(=C(/c1ccc(O)cc1)c1ccc(OCCN(C)C(=O)COCCOCCNC(=O)Cc2ccc3c(c2)CN([C@@H]2CCC(=O)NC2=O)C3=O)cc1)c1ccccc1	72%
CC/C(=C(/c1ccc(O)cc1)c1ccc(OCCN(C)C(=O)CCOCCNC(=O)Cc2ccc3c(c2)CN([C@@H]2CCC(=O)NC2=O)C3=O)cc1)c1ccccc1	78.3%

Same assay, conditions: 10 µM unless noted

Compound	growth
O=C(CSc1nnc(-c2ccc(-c3nc4ccc(Cl)cc4[nH]3)cc2)o1)Nc1ccccc1	45.6%
O=C(c1cc2cc(OCCCN3CCC3)ccc2[nH]1)N1C[C@@H](CCl)c2c1cc(OCc1ccccc1)c1ccccc21	-37.1% (active)
FC(F)(F)c1cc2c(Cl)ncnc2n1CCN1CCCCC1	102%
N#CC1=C(c2cccs2)Nc2c(c(-c3ccccc3)nn2-c2ccccc2)C12C(=O)Nc1ccccc12 (stereo unspecified)	34.5%
CS(=O)(=O)c1ccc(-n2nc(C(=O)NCc3ccccc3)cc2-c2ccc(Cl)cc2)cc1	56.8%
Cc1cc(Cl)ccc1NC(=O)Nc1ccc(-c2ccc3c(c2)NC(=O)/C3=C\c2ccc[nH]2)cc1	100%
O=C(c1ccc(Cl)cc1)C1[C@H](c2ccccc2Cl)[C@@H](c2ccccc2)NC12C(=O)Nc1ccccc12 (stereo partly specified)	-0.108% (active)
CCCCCCCCCCCCCCCCCC(=O)Nc1ccc(OC)cc1	99.6%
c1ccc(CSc2nnc(-c3ccc4nc(-c5ccccc5)[nH]c4c3)o2)cc1	36.7%
CS(=O)(=O)Nc1cc(-c2ccc3ncnc(N4CCc5cc(F)c(Cl)cc54)c3c2)cnc1Cl	-9.06% (active)
COC(=O)c1c(C(=O)OC)c2ccc3c4ccccc4ccc3n2c1C(=O)OC	104%
CCCCCCCCc1cccc(CC(=O)Nc2ccc(C)cc2C(=O)O)c1	25.4% [25 µM]
Nc1nn2c(-c3cc4ccccc4oc3=O)ccnc2c1N=Nc1ccccc1	105%
O=C1CC(c2ccc(I)cc2)OC2C=Cc3ccccc3C12 (stereo unspecified)	87.2%
N#CC1=C(c2ccco2)Nc2c(c(-c3ccccc3)nn2-c2ccccc2)C12C(=O)Nc1ccc(Cl)cc12 (stereo unspecified)	49.8%
CS(=O)(=O)Nc1cccc(-n2c(COc3ccc(OC(F)(F)F)cc3)nc3ccccc32)c1	76.7% and 98.1%
Cc1cccc(NCC(=O)N2CCN(c3ncnc4c3cnn4-c3ccccc3)CC2)c1	75.7%
CC(Nc1ncnc2ccc(-c3ccc4oc(N)nc4c3)cc12)c1ccccc1 (stereo unspecified)	-17.9% (active)

Compound	growth
COc1cc(NC(=O)C(C)C)ccc1C(=O)NC(=S)Nc1ccc(S(N)(=O)=O)cc1	107%
COc1cc(/C=C/C(=O)c2cnn(-c3cc(=O)[nH]c4ccc(C)cc34)c2C)cc(OC)c1OC	-40.2% (active)
C=CC[n+]1cccc2c3ccccc3ccc21	27.6%
CC(C)(C)C(=O)c1c2c(c3ccc4c5ccccc5ccc4n13)C(=O)c1ccccc1C2=O	96.6%
COc1ccc2c(c1)N=c1c-2cc2c(O)[nH]c(=S)n2c1=O	62.6%
CC(=O)Nc1cccc(-n2c(COc3ccc(I)cc3)nc3ccccc32)c1	75.8% and 110%
O=C(N/N=C/c1ccsc1)c1[nH]c2ccc(Br)cc2c1-c1ccccc1	1.5% (active)
NNc1ncnc2sc3c(c12)CCN(Cc1ccccc1)C3	39.3%
O=C(CSc1nc2sc3c(c2c(=O)n1-c1ccc(Cl)cc1)CCCC3)NNC(=O)c1ccc(Br)cc1	81.3%
Nc1nnc(-c2cncc(Br)c2)c(-c2c[nH]c3ccc(Cl)cc23)n1	48.5%
COc1cccc(/C=C/c2nc3ccccc3c(=O)n2CC(=O)Nc2ccccc2)c1	71.3%
CCCSc1nnc(-c2c(C)nc3sccn23)o1	70.3%
O=C(CSc1nnc(-c2ccc(-c3nc4ccccc4[nH]3)cc2)o1)Nc1ccccc1	56.5%
O=C1NC(=S)/C(=C/c2cn(-c3ccccc3)nc2-c2ccccc2)S1	5.49% (active)
O=C(c1ccc(Cl)cc1)C1[C@H](c2ccccc2Cl)[C@@H](c2ccccc2)NC12C(=O)Nc1ccc(Br)cc12 (stereo partly specified)	2.44% (active)
COc1ccc(NC2=C(I)C(=O)C(C)=C(C)C2=O)cc1	2.98% (active)
CC[C@]12C=CCN3CC[C@@]4(c5ccc(OC)cc5N(C)[C@H]4[C@@](O)(C(=O)OC)[C@@H]1OC(=O)CCCC[P+](c1ccc(F)cc1)(c1ccc(F)cc1)c1ccc(F)cc1)[C@@H]32	4.14% (active)
